Test [1] is described as follows: antimalarial activity against Dd2 strain (AID 2302;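 active = growth inhibition above 50% at the single 2 µM test dose, taken to imply half-maximal potency below 2 µM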;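 note: 0% = DMSO untreated growth and 100% = chloroquine plus artemisinin killed control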). The note with it: P. falciparum Dd2 in RBCs, LDH growth readout, 72 h; at 2 µM; active compounds read high.
Test [2] is described as follows: human hepatoma cell viability loss – ATP luminescence, cytotoxicity control for P. falciparum antimalarial project, primary screen (AID 2303;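 active = inhibition above 50%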;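 note: 0% = DMSO wells and 100% = digitonin-killed cells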). The following applies: HepG2 viability, 24-48 h, at 10 µM, active compounds read high.
In test [3] the target is L-lactate dehydrogenase (Plasmodium falciparum (isolate CDC / Honduras)) (UniProt Q27743). The experiment in a line: PfLDH activity inhibition – cell lysate, 3D7 strain, counter-screen for P. falciparum growth inhibition project (AID 2304).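 Note: 0% = vehicle and 100% = reference inhibitor.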 The note with it: P. falciparum 3D7 crude extract, LDH APAD/NBT absorbance; at 2 µM; active compounds read high.
L-lactate dehydrogenase (Plasmodium falciparum (isolate CDC / Honduras)), sequence (Q27743 whole entry, looked up): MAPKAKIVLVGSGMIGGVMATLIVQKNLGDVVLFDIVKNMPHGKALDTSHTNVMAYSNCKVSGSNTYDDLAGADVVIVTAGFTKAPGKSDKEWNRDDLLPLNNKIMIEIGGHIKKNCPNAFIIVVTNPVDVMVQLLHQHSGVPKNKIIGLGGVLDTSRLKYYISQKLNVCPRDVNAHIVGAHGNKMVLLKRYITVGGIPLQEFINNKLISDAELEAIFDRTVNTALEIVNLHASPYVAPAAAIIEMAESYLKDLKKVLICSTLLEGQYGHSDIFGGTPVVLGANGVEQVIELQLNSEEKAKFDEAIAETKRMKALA
Test [4] can be described thus: inhibition of 3D7 malaria parasite growth – strain 3D7 (AID 2306).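 Note: 0% = DMSO wells and 100% = chloroquine plus artemisinin control wells.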 The note with it: P. falciparum 3D7 erythrocytic growth, LDH absorbance, 72 h; at 2 µM; active compounds read high.
The target in test [5] is Calcium-dependent protein kinase 1 (Plasmodium falciparum (isolate 3D7)) (UniProt P62344). The experiment in a line: PfCDPK1 kinase inhibitors, biochemical, TCAMS library (AID 1159585; cut-off not given, nearly all actives have IC50 up to about 0.98 µM;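 note: inhibitors leave more ATP so luminescence rises with inhibition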). The note with it: recombinant PfCDPK1, Kinase-Glo ATP depletion luminescence.
Calcium-dependent protein kinase 1 (Plasmodium falciparum (isolate 3D7)), sequence (P62344 whole entry, looked up): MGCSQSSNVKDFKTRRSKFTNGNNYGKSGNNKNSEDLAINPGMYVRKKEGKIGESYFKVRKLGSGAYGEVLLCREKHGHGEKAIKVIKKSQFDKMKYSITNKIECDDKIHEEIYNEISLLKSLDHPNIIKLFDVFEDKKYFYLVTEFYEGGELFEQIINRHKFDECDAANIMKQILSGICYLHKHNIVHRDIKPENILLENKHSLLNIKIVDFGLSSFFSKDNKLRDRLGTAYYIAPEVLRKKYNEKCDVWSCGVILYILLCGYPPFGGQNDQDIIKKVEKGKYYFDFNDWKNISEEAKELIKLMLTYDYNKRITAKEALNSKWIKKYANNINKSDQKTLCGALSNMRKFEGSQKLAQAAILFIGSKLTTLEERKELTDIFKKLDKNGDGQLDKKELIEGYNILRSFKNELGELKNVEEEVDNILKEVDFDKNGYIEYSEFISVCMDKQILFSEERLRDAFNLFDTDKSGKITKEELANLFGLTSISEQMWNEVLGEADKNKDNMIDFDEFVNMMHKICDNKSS
Test [6] has as its target Plasmodium falciparum protein kinase 6 (PK6, PF3D7_1337100) (UniProt Q8IDW1). The experiment in a line: PfPK6 kinase inhibitors, biochemical, TCAMS library (AID 1159586). The note with it: recombinant PfPK6, Kinase-Glo ATP depletion luminescence.
Test [7] has as its target Protein kinase 7 (PK7), Plasmodium falciparum 3D7 (PF3D7_0213400) (UniProt Q7YTF7). The experiment in a line: inhibition of Plasmodium PK7 catalytic activity – biochemical, TCAMS antimalarial set, Kinase-Glo luminescence (AID 1159587). The note with it: recombinant PfPK7, Kinase-Glo ATP depletion luminescence.
The target in test [8] is Calcium-dependent protein kinase 4 (Plasmodium falciparum (isolate 3D7)) (UniProt Q8IBS5). The experiment in a line: PfCDPK4 kinase inhibitors, biochemical, TCAMS library (AID 1159588; cut-off not given, nearly all actives have IC50 up to about 0.91 µM). The note with it: recombinant PfCDPK4, Kinase-Glo ATP depletion luminescence.
Calcium-dependent protein kinase 4 (Plasmodium falciparum (isolate 3D7)), sequence (Q8IBS5 whole entry, looked up): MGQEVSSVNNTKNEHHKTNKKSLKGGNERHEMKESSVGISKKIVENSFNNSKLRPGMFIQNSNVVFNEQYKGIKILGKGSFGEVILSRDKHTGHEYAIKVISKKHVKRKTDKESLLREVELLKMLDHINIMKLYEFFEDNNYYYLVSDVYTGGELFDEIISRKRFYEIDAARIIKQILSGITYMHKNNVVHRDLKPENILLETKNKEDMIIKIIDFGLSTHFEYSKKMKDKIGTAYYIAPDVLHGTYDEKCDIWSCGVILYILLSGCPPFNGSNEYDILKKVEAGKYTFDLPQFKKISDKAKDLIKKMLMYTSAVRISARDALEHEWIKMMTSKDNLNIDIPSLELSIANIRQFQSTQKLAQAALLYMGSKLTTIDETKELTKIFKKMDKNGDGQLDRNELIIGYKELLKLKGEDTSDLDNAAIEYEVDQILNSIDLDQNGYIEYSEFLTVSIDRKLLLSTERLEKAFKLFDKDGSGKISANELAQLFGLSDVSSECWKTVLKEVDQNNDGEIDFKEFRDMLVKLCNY

Unmarked numbers belong to inactive results. For some of these results: Potency and affinity values are given separately. Calls of active or inactive are those of the source. Unless noted, the rule behind the calls is not given here.

Protein kinase 7 (PK7), Plasmodium falciparum 3D7 (PF3D7_0213400), sequence (Q7YTF7 1-343): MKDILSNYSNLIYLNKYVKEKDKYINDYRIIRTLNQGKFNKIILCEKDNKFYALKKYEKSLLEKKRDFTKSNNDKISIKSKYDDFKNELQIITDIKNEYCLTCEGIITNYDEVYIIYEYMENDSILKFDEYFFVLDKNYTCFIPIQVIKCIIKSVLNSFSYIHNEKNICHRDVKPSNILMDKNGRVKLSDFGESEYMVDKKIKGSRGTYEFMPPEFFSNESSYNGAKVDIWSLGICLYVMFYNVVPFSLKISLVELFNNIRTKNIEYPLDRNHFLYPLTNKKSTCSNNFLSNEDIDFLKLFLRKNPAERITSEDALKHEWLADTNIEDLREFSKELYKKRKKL
Plasmodium falciparum protein kinase 6 (PK6, PF3D7_1337100), sequence (Q8IDW1 1-305): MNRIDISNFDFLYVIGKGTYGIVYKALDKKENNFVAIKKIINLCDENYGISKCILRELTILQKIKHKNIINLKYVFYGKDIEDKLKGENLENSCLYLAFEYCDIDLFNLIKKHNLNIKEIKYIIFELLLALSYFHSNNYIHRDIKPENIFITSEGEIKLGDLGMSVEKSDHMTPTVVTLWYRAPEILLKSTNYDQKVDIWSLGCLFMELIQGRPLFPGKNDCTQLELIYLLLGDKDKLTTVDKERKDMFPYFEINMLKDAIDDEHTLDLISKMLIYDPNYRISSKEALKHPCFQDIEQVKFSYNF

For the compound `N#Cc1cccc(C(=O)Nc2ccc(-c3nc4ccccc4[nH]3)cc2)c1`, the growth inhibition in test [1] is 38%; in test [4], 91% (active). Moreover, the inhibition in test [2] is 33%; in test [3], -2%. Also, the result in test [5], in test [6], in test [7] and in test [8] was inactive.
As for `CN1CCCN(Cc2ccc(-c3ccc(NC(=O)c4ccc(Cl)cc4)cc3)cc2)CC1`, the results for the growth inhibition in test [1] and in test [4] were 67% (active) and 96% (active), respectively. For the same compound, the inhibition in test [2] was 58% (active); in test [3], 3%. The outcome in test [5], in test [6], in test [7] and in test [8] was inactive.
In the case of `N#Cc1cc(C(=O)c2cc(Cl)ccc2O)cn(-c2cc(Cl)cc(Cl)c2)c1=O`, the growth inhibition in test [1] was 32%; in test [4] it was 93% (active). For the same compound, the values for the inhibition in test [2] and in test [3] were 34% and -8%, respectively. Besides, the outcome in test [5], in test [6], in test [7] and in test [8] was inactive.
For `Cc1cc(NN=Cc2ccc(Cl)cc2)c2ccc(F)cc2n1`, the growth inhibition in test [1] was 87% (active); in test [4], 100% (active). Further, the figures for the inhibition in test [2] and in test [3] were 6% and -2%, respectively. For the same compound, the outcome in test [5], in test [6], in test [7] and in test [8] was inactive.
As for `COc1cc2nc(N3CCC(CNC(=O)c4ccc(-c5ccc(C#N)cc5)cc4)CC3)nc(N)c2cc1OC`, the growth inhibition in test [1] was 99% (active); in test [4], 100% (active). In addition, the inhibition in test [2] is 21%; in test [3], -4%. Further, the result in test [5], in test [6], in test [7] and in test [8] was inactive.
Take `O=C(NC(=Cc1cccc([N+](=O)[O-])c1)c1nc2ccccc2[nH]1)c1cccc(Br)c1`: the figures for the growth inhibition in test [1] and in test [4] were 88% (active) and 85% (active), respectively. Also, the inhibition in test [2] is -1%; in test [3], 0%. Also, the outcome in test [5], in test [6], in test [7] and in test [8] was inactive.
With `Cc1noc(C)c1-c1ccc2c(Nc3ccccc3C(C)(C)C)c(C(=O)NC3CCCC3)cnc2c1`, the growth inhibition is 79% (active) in test [1] and 93% (active) in test [4]. The inhibition in test [2] is 27%; in test [3], -3%. Besides, the result in test [5], in test [6], in test [7] and in test [8] was inactive.
With `Cc1cccc(-c2ccc(CNC3CCN(CC4Cn5c(=O)ccc6ccc(F)c4c65)CC3)cn2)c1` (stereo not given), the growth inhibition in test [1] was 2%; in test [4], 90% (active). Moreover, the inhibition in test [2] and in test [3] was -2% each time. The outcome in test [5], in test [6], in test [7] and in test [8] was inactive.
On to `CCCc1cc(Cc2cnc(N)nc2N)cc2c1OC(C)C2C` (stereo not given), for which the growth inhibition in test [1] was 0%; in test [4], 98% (active). The inhibition is 32% in test [2] and -3% in test [3]. The result in test [5], in test [6], in test [7] and in test [8] was inactive.
Regarding `CCN(CC)CCN(Cc1ccc(-c2ccc(C(F)(F)F)cc2)cc1)C(=O)Cn1c(CCc2c(F)ccc(F)c2F)nc(=O)c2ccccc21`, the growth inhibition is 62% (active) in test [1] and 98% (active) in test [4]. Besides, the inhibition in test [2] is 44%; in test [3], -6%. Besides, the result in test [5], in test [6], in test [7] and in test [8] was inactive.
`O=C(Nc1ccc(OC2CCN(Cc3ccc(F)cc3)C2)c(Cl)c1)c1ccco1` (stereo not given): the growth inhibition in test [1] was 97% (active); in test [4], 96% (active). Moreover, the inhibition in test [2] was 9%; in test [3] it was -2%. Besides, the result in test [5], in test [6], in test [7] and in test [8] was inactive.
As for `CN1CCCC(CN2CCN(Cc3ccc(-c4ccc(-c5nc6ccccc6[nH]5)cc4)cc3)CC2)C1` (stereo not given), the growth inhibition in test [1] is 100% (active); in test [4], 101% (active). The inhibition in test [2] was 69% (active); in test [3], 0%. Further, the result in test [5], in test [6], in test [7] and in test [8] was inactive.
Turning to `CCCNC[C@@H](O)[C@H](Cc1ccccc1)NC(=O)c1cc2c3c(c1)c(CC)cn3CCS(=O)(=O)N2C`, the values for the growth inhibition in test [1] and in test [4] were 98% (active) and 97% (active), respectively. In addition, the inhibition in test [2] is -4%; in test [3], 2%. The result in test [5], in test [6], in test [7] and in test [8] was inactive.
With `O=C1CN(C(=O)CCC2CCCC2)C(c2ccc(F)cc2)c2cc(F)ccc2N1` (stereo not given), the growth inhibition in test [1] was 75% (active); in test [4], 100% (active). For the same compound, the inhibition in test [2] was 12%; in test [3], -5%. Further, the outcome in test [5], in test [6], in test [7] and in test [8] was inactive.
For `N#Cc1ccc(C(=O)NC2CCN(CCCCCNC(=O)/C=C/c3ccc(Cl)c(Cl)c3)CC2)cc1`, the growth inhibition is 1% in test [1] and 98% (active) in test [4]. Moreover, the inhibition was 13% in test [2] and -4% in test [3]. Besides, the outcome in test [5], in test [6], in test [7] and in test [8] was inactive.
With `CCCC1N=C(N)N=C(N)N1c1ccc(C)c(C)c1` (stereo not given), the growth inhibition in test [1] is -2%; in test [4], 95% (active). For the same compound, the inhibition was 7% in test [2] and -3% in test [3]. Also, the outcome in test [5], in test [6], in test [7] and in test [8] was inactive.
For the compound `O=C(CC1SC(N2N=C(c3cccs3)CC2c2ccccc2)=NC1=O)Nc1ccccc1F` (stereo not given), the growth inhibition is 76% (active) in test [1] and 87% (active) in test [4]. Further, the inhibition is 9% in test [2] and -2% in test [3]. The outcome in test [5], in test [6], in test [7] and in test [8] was inactive.
`FC(F)(F)c1ccc2nc(-c3ccc(-c4cccc(CNCCN5CCNCC5)c4)cc3)[nH]c2c1`: the growth inhibition in test [1] is 2%; in test [4], 92% (active). Also, the inhibition was 13% in test [2] and -1% in test [3]. The outcome in test [5], in test [6], in test [7] and in test [8] was inactive.
On to `CC(C)CNCc1ccc(-c2cccc(CNc3ccc4ncccc4c3)c2)cc1`, for which the growth inhibition in test [1] was 31%; in test [4], 96% (active). Moreover, the figures for the inhibition in test [2] and in test [3] were 29% and -2%, respectively. Moreover, the result in test [5], in test [6], in test [7] and in test [8] was inactive.
In the case of `Clc1ccc(-c2ccc(CNCCCN3CCCC3)cc2)cc1`, the growth inhibition in test [1] is 21%; in test [4] it was 91% (active). Besides, the inhibition in test [2] is 47%; in test [3], -5%. Also, the outcome in test [5], in test [6], in test [7] and in test [8] was inactive.
